Six compounds from PubChem BioAssay can be followed below.

Structures are written as SMILES. Active and inactive are the calls of the source.

In experiment [1] the test system is Human papillomavirus type 1a protein E7 (residues 44-93). The experiment is described as follows: HPV1a E7 fragment binders on microarrays, primary screen, biochemical, small-molecule microarray, residues 44-93, 635 nm fluorescence (AID 1108).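 Note: E7 fragment applied at 1 µg/mL in TBST for 1 h at 4 C; score combines spot fluorescence with its signal to noise ratio.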 As to conditions: small-molecule microarray binding, fluorescence 635 nm; higher = more signal.
The nature of experiment [2]: modulators of HCV replicon luciferase signal, primary screen, HCV replication inhibitor project, Huh7 cells, luciferase reporter (AID 1109).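 Note: huh7 hepatoma cells harbouring a luciferase neomycin HCV replicon reporter; luciferase luminescence as measure of HCV replicon replication; test concentration not given here.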 The settings on record: 48 h, higher = more signal. In general terms: In antiviral work, replicon cells carry a viral genome segment that copies itself.
The target of experiment [3] is Left-right determination factor 2 (Homo sapiens) (UniProt O00292). The experiment is described as follows: LEFTY2 binders on small-molecule microarrays, primary screen, biochemical, small-molecule microarray, 635 nm fluorescence scan (AID 1110). The settings on record: LEFTY2 binding, higher = more signal.
Experiment [4] deals with Calmodulin-1 (Homo sapiens) (UniProt P0DP23). Description: CALM1 binders on microarrays, EGTA buffer, profiling panel, biochemical, small-molecule microarray, Cy5-labelled CALM1 (AID 1111).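 Note: labelled calmodulin applied in Tris saline Tween buffer holding calcium plus EGTA and DTT.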 The settings on record: Cy5-CALM1 binding fluorescence, higher = more signal.
Experiment [5] shares this target. The experiment is described as follows: calcium-bound CALM1 binders on microarrays, profiling panel, artefact control for SMM control-protein annotation, biochemical, small-molecule microarray, Cy5-labelled CALM1, plus calcium (AID 1112).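 Note: score merges spot fluorescence with signal to noise from triplicate slides.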 As to conditions: Cy5-CALM1 binding fluorescence, higher = more signal.
Experiment [6] is described as follows: small-molecule microarray binders of probe aWnt5a, primary screen, biochemical, biotinylated probe, 635/667 nm fluorescence (AID 1113).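 Note: score merges 667 nm fluorescence intensity with signal-to-noise per printed feature.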 The settings on record: higher = more signal.
Experiment [7] is described as follows: small-molecule microarray binders of probe aShh, primary screen, biochemical, biotinylated probe, 635/667 nm fluorescence (AID 1114).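 Note: probe is biotin-labelled aShh protein from a stem cell growth factor screen; measures binding of labelled protein to compounds printed on the slide; score merges feature fluorescence at 667 nm with signal-to-noise.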 As to conditions: higher = more signal.
Experiment [8] can be described thus: small-molecule microarray binders of probe aNog, primary screen, biochemical, biotinylated probe, 635/667 nm fluorescence (AID 1115).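 Note: probe is biotinylated aNog protein used at 0.15 µg/mL for 1 h at 4 C; z-score combines 667 nm fluorescence of each spot with its signal to noise.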 The settings on record: higher = more signal.
For experiment [9], the target named is Torsin-1A-interacting protein 1 (Homo sapiens) (UniProt Q5JTV8). The experiment is described as follows: LAP1 binders from COS7 cell lysate, primary screen, small-molecule microarray, 635/667 nm fluorescence (AID 1116). As to conditions: COS7-hLAP1 lysate binding, 635 nm fluorescence, higher = more signal.
Experiment [10] addresses Alpha-bungarotoxin (Bungarus multicinctus) (UniProt P60615). Description: alpha-bungarotoxin binders on microarray, profiling panel, artefact control for SMM control protein annotation, biochemical, small-molecule microarray, Alexa647 label, 635/667 nm fluorescence (AID 1117). As to conditions: alpha-BTX-A647 binding fluorescence, higher = more signal.
Another experiment concerns the target Albumin (Bos taurus) (UniProt P02769). Description: bovine serum albumin binders on microarray, profiling panel, artefact control for SMM control protein annotation, biochemical, small-molecule microarray, Alexa647 label, 635/667 nm fluorescence (AID 1118).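 Note: score merges 667 nm emission intensity and signal-to-noise per printed compound spot.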 The settings on record: BSA-A647 binding, fluorescence 635 nm, higher = more signal.
Experiment [11] can be described thus: small-molecule microarray binders of probe aXIP, primary screen, biochemical, NeuroSMM set, 635/667 nm fluorescence (AID 1119).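 Note: probe is the protein aXip251-270 applied at 1 µg/mL to compound-printed slides; binding of probe to printed compounds measured as 667 nm fluorescence plus signal to noise.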 The settings on record: higher = more signal, called active from +8 up or from −8 down.
Experiment [12] in a line: small-molecule binders of probe aNOTCH3, primary screen, biochemical, small-molecule microarray, 635/667 nm fluorescence (AID 1120).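 Note: probe is a biotin-tagged antibody raised against NOTCH3 rather than NOTCH3 protein; score merges spot fluorescence near 667 nm with spot signal to noise.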 The settings on record: higher = more signal.
Experiment [13] is described as follows: small-molecule binders of probe aNOTCH2, primary screen, biochemical, small-molecule microarray, 635/667 nm fluorescence (AID 1121).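 Note: score merges feature fluorescence read at 667 nm with its signal to noise.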 The settings on record: higher = more signal.
Experiment [14] has as its target Carbonic anhydrase 2 (Homo sapiens) (UniProt P00918). Description: CAII small-molecule binders, profiling panel, biochemical, small-molecule microarray, Alexa647-labelled CAII (AID 1122). As to conditions: CAII-A647 binding fluorescence, higher = more signal.
Experiment [15] in a line: COS7 lysate on small-molecule microarray, probe aHis, 635 nm (AID 1123).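 Note: z-score combines 667nm fluorescence intensity with signal-to-noise per printed compound spot.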 The settings on record: COS7 cell lysate, fluorescence, higher = more signal.
Experiment [16] in a line: compound binding in COS7 lysate, probe aLAP1, primary screen, cell lysate, small-molecule microarray (AID 1124).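 Note: lysate comes from COS7 cells expressing LAP1 and is applied at 0.3 µg/mL; score merges spot fluorescence near 667 nm with signal-to-noise over triplicate slides.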 The settings on record: probe aLAP1, fluorescence, higher = more signal.
The test system of a further experiment is Sam68 (KHDRBS1). Description: Sam68 small-molecule binders, primary screen, biochemical, small-molecule microarray, 635 nm fluorescence (AID 1125).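 Note: score merges 667 nm channel intensity with signal to noise over triplicate slides.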 As to conditions: small-molecule microarray binding, higher = more signal.
Experiment [17] deals with Chordin-like protein 2 (CHRDL2). Description: CHRDL2 small-molecule binders, primary screen, biochemical, small-molecule microarray, 635 nm fluorescence (AID 1126).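 Note: printed compound slides probed with Chrdl2 protein at 4 µg/mL for 1 h at 4 C; score merges 667 nm emission intensity with signal to noise over three replicate slides.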 As to conditions: small-molecule microarray binding, fluorescence 635 nm; higher = more signal.
The target of experiment [18] is Concanavalin-A (Canavalia ensiformis) (UniProt P02866). The experiment is described as follows: ConA small-molecule binders, primary screen, artefact control for SMM control protein annotation, biochemical, small-molecule microarray, Alexa647 label, 635 nm (AID 1127).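 Note: z combines 667 nm emission intensity with signal-to-noise across three replicate slides.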 The settings on record: ConA-A647 binding fluorescence, higher = more signal.
Concanavalin-A (Canavalia ensiformis), sequence (P02866 whole entry, looked up): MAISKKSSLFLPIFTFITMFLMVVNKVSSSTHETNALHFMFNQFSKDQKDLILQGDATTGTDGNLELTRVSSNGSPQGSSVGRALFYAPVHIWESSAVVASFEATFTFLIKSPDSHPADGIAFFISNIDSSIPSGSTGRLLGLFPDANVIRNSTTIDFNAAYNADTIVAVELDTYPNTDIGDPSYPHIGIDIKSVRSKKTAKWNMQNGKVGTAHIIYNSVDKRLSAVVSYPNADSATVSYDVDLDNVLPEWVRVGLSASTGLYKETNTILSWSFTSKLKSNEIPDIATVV

Alpha-bungarotoxin (Bungarus multicinctus), sequence (P60615 whole entry, looked up): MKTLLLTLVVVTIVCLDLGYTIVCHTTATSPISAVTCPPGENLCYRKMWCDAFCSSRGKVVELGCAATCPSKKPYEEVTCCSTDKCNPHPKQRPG
Albumin (Bos taurus), sequence (P02769 whole entry, looked up): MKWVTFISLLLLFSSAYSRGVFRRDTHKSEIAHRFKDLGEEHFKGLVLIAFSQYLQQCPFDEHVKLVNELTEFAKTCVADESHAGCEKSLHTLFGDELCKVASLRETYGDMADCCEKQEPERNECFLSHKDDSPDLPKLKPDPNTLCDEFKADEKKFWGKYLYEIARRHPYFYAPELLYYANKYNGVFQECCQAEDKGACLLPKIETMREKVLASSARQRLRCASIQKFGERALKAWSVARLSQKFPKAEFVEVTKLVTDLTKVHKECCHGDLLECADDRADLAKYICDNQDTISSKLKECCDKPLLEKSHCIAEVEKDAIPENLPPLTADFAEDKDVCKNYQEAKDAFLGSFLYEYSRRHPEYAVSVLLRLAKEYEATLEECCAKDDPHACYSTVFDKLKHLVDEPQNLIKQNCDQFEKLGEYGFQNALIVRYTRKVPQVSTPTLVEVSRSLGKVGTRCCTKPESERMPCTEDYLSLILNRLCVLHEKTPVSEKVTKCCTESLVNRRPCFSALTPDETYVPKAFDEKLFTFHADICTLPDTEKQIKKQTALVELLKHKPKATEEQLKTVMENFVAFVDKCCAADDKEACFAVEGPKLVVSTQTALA
Left-right determination factor 2 (Homo sapiens), sequence (O00292 whole entry, looked up): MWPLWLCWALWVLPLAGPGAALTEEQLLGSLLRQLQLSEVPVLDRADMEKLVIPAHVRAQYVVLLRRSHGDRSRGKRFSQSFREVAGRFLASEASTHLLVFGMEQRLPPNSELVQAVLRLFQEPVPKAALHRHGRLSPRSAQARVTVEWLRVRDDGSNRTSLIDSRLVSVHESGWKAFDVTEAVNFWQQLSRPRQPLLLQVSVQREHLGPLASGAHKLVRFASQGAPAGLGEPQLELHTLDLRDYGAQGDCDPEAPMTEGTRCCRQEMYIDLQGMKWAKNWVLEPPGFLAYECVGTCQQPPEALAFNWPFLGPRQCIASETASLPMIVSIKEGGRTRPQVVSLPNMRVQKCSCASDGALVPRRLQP
Torsin-1A-interacting protein 1 (Homo sapiens), sequence (Q5JTV8 whole entry, looked up): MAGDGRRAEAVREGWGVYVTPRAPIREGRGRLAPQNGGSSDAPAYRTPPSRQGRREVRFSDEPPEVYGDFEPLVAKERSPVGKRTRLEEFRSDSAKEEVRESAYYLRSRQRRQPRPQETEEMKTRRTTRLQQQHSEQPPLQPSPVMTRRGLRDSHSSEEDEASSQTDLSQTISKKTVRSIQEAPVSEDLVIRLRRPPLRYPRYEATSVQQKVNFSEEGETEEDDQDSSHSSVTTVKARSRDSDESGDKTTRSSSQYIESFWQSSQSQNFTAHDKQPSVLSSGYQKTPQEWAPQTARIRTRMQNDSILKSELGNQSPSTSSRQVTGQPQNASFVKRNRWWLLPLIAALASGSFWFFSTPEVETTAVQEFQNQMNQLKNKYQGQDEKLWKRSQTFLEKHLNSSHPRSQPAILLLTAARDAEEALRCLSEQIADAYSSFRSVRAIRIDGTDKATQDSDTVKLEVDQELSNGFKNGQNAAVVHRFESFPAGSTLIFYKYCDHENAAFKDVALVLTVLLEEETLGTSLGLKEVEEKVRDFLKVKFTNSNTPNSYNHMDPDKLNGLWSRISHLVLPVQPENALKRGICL

As to `CCN(CC)c1ccc(N2CC=CC34O[C@@H]5/C=C\CCC(C)OC(=O)C5[C@H]3C(=O)N(CCCCCO)[C@@H]4C2=O)cc1` (stereo not given in full), the composite z-score in [1] is -2.06; in experiment [3], -1.5; in experiment [4] it was -0.407; in experiment [5], 0.381; in experiment [6], -0.0346; in experiment [7], -0.253. In addition, the composite z-score was -0.234 in experiment [8]; -1.59 in experiment [9]; -0.324 in experiment [10]; -0.295 in the experiment with Albumin (Bos taurus); -0.222 in experiment [12]; -0.19 in experiment [13]. Also, the composite z-score in [14] is 0.905; in experiment [15], -1.05; in experiment [16], -0.472; in the experiment with Sam68 (KHDRBS1), -2.57; in [17] it was -1.16; in experiment [18], -2.12. In addition, in experiment [2], the z-score was 0.008. Also, in [11], the composite Z-score is -0.4 (inactive).

`O=C1O[C@H](c2ccccc2)[C@H](c2ccccc2)N2[C@H]1[C@@H](C(=O)NC[C@H](O)c1ccccc1)[C@]1(C(=O)Nc3ccccc31)[C@H]2c1ccc(O)cc1`: the composite z-score in experiment [1] was 0.69; in [3], 0.733; in [4], 1.06; in experiment [5], 0.659; in [6], -0.124; in experiment [7] it was -0.138. Besides, the composite z-score is 0.293 in experiment [8]; 0.825 in [9]; 0.771 in experiment [10]; 0.626 in the experiment with Albumin (Bos taurus); -0.0328 in experiment [12]; -0.0629 in experiment [13]. In addition, the composite z-score amounted to 0.66 in experiment [14]; 1.19 in [15]; 0.463 in experiment [16]; 0.959 in the experiment on Sam68 (KHDRBS1); 1.23 in [17]; 1.01 in [18]. In addition, the z-score in experiment [2] is -0.705. Besides, in experiment [11], the composite Z-score is -0.35 (inactive).

In the case of `COC(=O)C(CC#Cc1ccc2c(c1)[C@]1(C(=O)N2)[C@H](c2ccccc2OCCO)N2[C@H](c3ccccc3)[C@H](c3ccccc3)OC(=O)[C@H]2[C@@H]1C(=O)O)C(=O)OC`, the composite z-score in experiment [1] amounted to 1.43; in [3] it was 0.17; in [4], 1.61; in experiment [5] it was 0.701; in experiment [6], 0.0597; in [7], 0.218. The composite z-score in experiment [8] is 0.0258; in [9] it was 0.967; in experiment [10], 1.94; in the experiment with Albumin (Bos taurus) it was 0.573; in experiment [12], 0.194; in experiment [13] it was -0.1. For the same compound, the composite z-score in experiment [14] is 0.367; in experiment [15] it was 1.7; in experiment [16], 0.375; with Sam68 (KHDRBS1), 1.3; in experiment [17] it was 0.132; in experiment [18], 1.09. Further, the z-score in [2] is -0.567. Further, in experiment [11], the composite Z-score is 0.0066 (inactive).

For the compound `O=C1O[C@@H](c2ccccc2)[C@@H](c2ccccc2)N2[C@@H](c3ccc(OCCO)cc3)[C@]3(C(=O)Nc4ccc(C#CCCO)cc43)[C@@H](C(=O)NC[C@H](O)c3ccccc3)[C@H]12`, the composite z-score in [1] was found to be 1.4; in experiment [3], 0.25; in experiment [4], 0.604; in experiment [5], 0.174; in [6], 0.119; in experiment [7], 0.493. The composite z-score is -0.398 in experiment [8]; 1.09 in experiment [9]; 1.24 in [10]; -0.517 in the experiment with Albumin (Bos taurus); 0.138 in [12]; -0.143 in [13]. Besides, the composite z-score worked out at 0.165 in experiment [14]; 1.66 in experiment [15]; 0.822 in [16]; 1.26 with Sam68 (KHDRBS1); 0.891 in experiment [17]; 1.07 in experiment [18]. The compound also registered a z-score in experiment [2] of -1.25. In addition, in experiment [11], the composite Z-score was 1.23 (inactive).

With `O=C1OCC=C[C@H]2OC34C=CCN(Cn5nnc6ccccc65)C(=O)[C@H]3N(CCCCCO)C(=O)[C@@H]4[C@@H]12` (stereo not given in full), the composite z-score is -0.129 in experiment [1]; -1.3 in [3]; -0.497 in [4]; 0.0598 in [5]; 0.184 in experiment [6]; -0.209 in [7]. For the same compound, the composite z-score in [8] was 0.105; in experiment [9] it was 3.17; in [10] it was -0.464; with Albumin (Bos taurus), -0.552; in experiment [12], -0.211; in [13], -0.108. Besides, the composite z-score in [14] was 0.9; in [15], 1.34; in [16] it was 0.435; in the experiment on Sam68 (KHDRBS1), -0.171; in experiment [17] it was -1.87; in experiment [18], -0.727. The same compound showed a z-score in [2] of -0.0996. Also, the composite Z-score in experiment [11] was 0.177 (inactive).

As for `COc1cc(OC)c(C(O)C2C=CC3C(=O)NC(=O)C3N2Nc2ccccn2)cc1Br` (stereo not given), the composite z-score in experiment [1] was 0.19; in experiment [3] it was 0.586; in experiment [4], 0.0037; in experiment [5], -0.107; in experiment [6], -0.0684; in experiment [7], -0.0769. Besides, the composite z-score in experiment [8] was -0.461; in [9], 1.17; in experiment [10] it was 0.484; with Albumin (Bos taurus), -0.257; in experiment [12] it was -0.0026; in experiment [13] it was -0.0598. In addition, the composite z-score in experiment [14] came out at 0.819; in experiment [15] it was 0.973; in experiment [16] it was 0.487; with Sam68 (KHDRBS1), 0.755; in experiment [17], 1.02; in experiment [18], 0.747. In [2], this compound came in with a z-score of 0.742. Besides, in [11], the composite Z-score is 0.172 (inactive).
